An excerpt weighted towards active compounds, which were near 0.93% of everything screened.
Six1-Eya2 inh: blocks human Six1 binding to Eya2 | Q15475+O00167 | AlphaScreen GST-Six1/His-Eya2 binding, biochemical; hits give low values | activity change, % (concentration not given with the values) | hit rate 0.56% among 360,000
Target sequence (O00167 whole entry, looked up): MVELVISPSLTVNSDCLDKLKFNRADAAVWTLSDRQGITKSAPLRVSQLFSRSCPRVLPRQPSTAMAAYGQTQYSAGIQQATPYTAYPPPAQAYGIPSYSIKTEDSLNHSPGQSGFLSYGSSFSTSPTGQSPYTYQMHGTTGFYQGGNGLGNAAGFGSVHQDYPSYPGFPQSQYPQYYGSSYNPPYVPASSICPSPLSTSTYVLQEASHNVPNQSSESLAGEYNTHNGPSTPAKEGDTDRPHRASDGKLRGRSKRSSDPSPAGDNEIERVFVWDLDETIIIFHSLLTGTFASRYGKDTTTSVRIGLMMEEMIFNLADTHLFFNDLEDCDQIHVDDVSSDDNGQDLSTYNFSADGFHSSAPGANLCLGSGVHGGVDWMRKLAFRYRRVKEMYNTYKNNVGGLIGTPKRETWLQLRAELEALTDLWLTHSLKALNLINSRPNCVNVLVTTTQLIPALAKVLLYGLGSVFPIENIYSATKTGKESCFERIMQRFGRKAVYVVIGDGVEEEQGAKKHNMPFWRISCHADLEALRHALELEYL
Target sequence (Q15475 whole entry, looked up): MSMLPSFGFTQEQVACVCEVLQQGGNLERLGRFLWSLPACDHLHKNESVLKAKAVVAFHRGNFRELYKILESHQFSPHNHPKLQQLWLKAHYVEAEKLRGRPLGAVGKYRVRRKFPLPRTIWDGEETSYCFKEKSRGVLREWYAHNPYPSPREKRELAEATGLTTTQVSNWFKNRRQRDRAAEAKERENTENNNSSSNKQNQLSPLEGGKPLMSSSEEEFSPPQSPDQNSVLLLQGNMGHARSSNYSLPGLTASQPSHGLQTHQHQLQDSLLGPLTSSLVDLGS
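Six1/Eya2 binding was read as AlphaScreen signal after compounds were pinned into GST-Six1 plus His-tagged Eya2 (5X stock 250/500 nM) in pH 8.0 Tris/NaCl/TCEP buffer, beads added, then incubated 1 h, 37 C, dark.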
CtBP-E1A inh: CtBP/E1A binding inhibition; AlphaScreen GST-E1A/His-CtBP binding, 1536-well; hits give low values; activity change, % (concentration not given with the values); hit rate 0.49% among 340,000; AID 651724
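AlphaScreen with 125 nM GST-E1A and 125 nM His-CtBP (5X stocks) in Tris pH 8.0, 300 mM NaCl, BSA, Tween 20, TCEP. Compounds preincubated 2 h at 37 deg C, then glutathione donor/nickel acceptor beads added for 1 h at 37 deg C in dark.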
MBNL1-CUG inh: MBNL1-poly(CUG) RNA binding inhibition; hit rate 0.036% among 280,000; Q9NR56; Potency, µM (doses to about 57.5 µM), inactives show at the top dose activity change, negative = inhibition, hits mostly inhibitors; TR-FRET MBNL1-His/biotin-(CUG)12 binding, 665/545 ratio; active = well fitted inhibition curve with a large enough effect in the signal ratio, with a control signal flat, not every such curve was filed as active; inconclusive = small, poorly fitted or top-dose-only effect, or effect the other way, or a change in a side signal; inactive = no such curve, though single readings can be large or run the other way; the % refers to the signal ratio; note: potency is the fitted concentration of half-maximal effect
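TR-FRET between His-tagged MBNL1 and biotin-(CUG)12 RNA, detected with Tb anti-His antibody (0.055 ng/ul) and streptavidin-XL665 (5 nM), 60 min at room temperature. Compounds titrated 92 nM to 58 uM; 665/545 nm ratio normalized to buffer and complex controls.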
PKM2 activator: increases activity of human pyruvate kinase M2; P14618; purified PKM2, Kinase-Glo ATP luminescence, activation; response scale: 0% is enzyme alone, no compound; Potency, µM (series often up to 57.5 µM), without a hit: at the highest dose activation, most hits filed as activators; hit rate 0.34% among 260,000; active = well fitted activation curve with a large enough effect; inconclusive = small, poorly fitted or top-dose-only effect; inactive = no such curve, though single readings can be large or run the other way; note: potency is the fitted concentration of half-maximal effect; nearly all actives have a fitted effect of over 55% in size
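Purified hPK-M2 (>95% pure) converted ADP (0.1 mM final) to ATP with 0.5 mM PEP in 50 mM imidazole pH7.2, KCl, MgCl2, Tween 20, BSA; 1 h at room temperature. ATP detected by Kinase-Glo luminescence.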
Starred values were filed as active, the others as inactive; ? = inconclusive; . = no result shown; ! = not confirmed by another sample; [ ] = dose if it differs, or a comment. Cut-off read from the data, not from the text of the source, unless noted: active = activity change below about -65%; inconclusive = mostly about -30% to -63%; inactive = weaker than that. % is set by controls: 0 for no effect and ±100 for the full control effect.

SMILES	Six1-Eya2 inh	CtBP-E1A inh	MBNL1-CUG inh	PKM2 activator
Cn1c(=N)c(S(=O)(=O)c2ccc(F)cc2)cc2c(=O)n3ccccc3nc21	-11	-15	27%	-3%
COc1cc(/C=N/Nc2cc(C)nc(NS(=O)(=O)c3ccccc3)n2)ccc1O	-71*	-73*	6%	6%
COc1cc(OC)cc(-c2nnc(Nc3nc4c(F)cccc4s3)o2)c1	-1	17	4%	7.1µM*
Cn1c(=O)oc2cc(S(=O)(=O)Nc3ccccc3O)ccc21	15	.	1%	14µM*
COC(=O)[C@@H]1C[C@@H]2CC[C@@H](O)C[C@@H]2N1Cc1ccc(C)s1	.	.	.	4%
CN1CCc2c(sc3nc(SCC(=O)N4CCOCC4)n(-c4ccc(Cl)cc4)c(=O)c23)C1	-14	-80*	?	-6%[0.46 µM]
CCOC(=O)c1c(-c2cccs2)csc1NC(=O)COC(=O)c1c(C)noc1C	6	15	12%	14µM*
COc1cc(O)c(C(CCN2CCN(c3ccccc3)CC2)c2ccc(N(C)C)cc2)c(OC)c1 (configuration not stated)	-78*	-70*	11%	-1%
CCOc1cc(C=NNC(=O)c2cccc(S(=O)(=O)N3CCCC3)c2)ccc1O	-66*	.	.	.
OC(Cc1ccccc1)c1ncc(-c2ccc3ccccc3c2)[nH]1 (configuration not stated)	-13	-11	.	.
O=C1NC[C@H](CCCCN2CCN(CCc3ccc(O)cc3)C(=O)C2=O)N(CCc2ccc(O)cc2)C1=O	-5	0	.	.
COc1ccccc1CNc1nc(NCc2ccc3occc3c2)c2sccc2n1	-10	-5	.	.
O=C1c2ccccc2C(=O)c2c1ccc(O)c2O	-65*	?	.	.
O=C(Nc1ccccc1C(=O)O)c1cccc(NC(=O)c2ccccc2Br)c1	-7	-10	-10%	-2%
COc1cc(CNC(=O)c2cc(-c3cc(Cl)ccc3OC)n[nH]2)cc(OC)c1	-7	-16	.	.
CCc1nc2ccc(C(=O)Nc3cccc(OC)c3)cn2c1N(C)Cc1ccc(OC)cc1	-7	-14	.	.
O=C1c2ccccc2-c2onc3ccc(NCc4ccco4)c1c23	-85*	-93*	?	-18%
O=C(/C=C1\C(=O)Nc2ccccc21)/C=C1\C(=O)Nc2ccccc21	-2	-9	9%	1.4µM*
C(=C\c1ccccc1)/CN1CCN(C(c2cc3ccccc3o2)c2nnnn2C2CCCCC2)CC1 (configuration not stated)	11	-16	.	.
CCOc1ccc(NC(=O)CN(C)C(=O)C2CC(=O)N(c3ccc4c(c3)OCCO4)C2)cc1OCC (configuration not stated)	-1	-5	.	.
CS(=O)(=O)Nc1ccc(N2CCN(c3ccc(C(F)(F)F)cn3)CC2)nc1	0	-2	.	-8%
CC1(Cc2cccc(C#N)c2)C(=O)Nc2c(Cl)cccc21 (configuration not stated)	2	1	.	.
O=C(CNS(=O)(=O)c1cccs1)N1CCN(c2ccccc2F)CC1	1	-14	-3%	11%
Fc1c(F)c(F)c(/C=N/NC(=S)Nc2cccnc2)c(F)c1F	0	-1	18%	3%
Cc1ccc(O)c(NC2=C(Cl)C(=O)N(Cc3ccccc3)C2=O)c1	-15	-10	12%	8.9µM*
SMILES	Six1-Eya2 inh	CtBP-E1A inh	MBNL1-CUG inh	PKM2 activator
COC(=O)C1=C(C(=O)OC)[C@@H]2Nc3ccccc3[C@@]23C[C@@H](C(=O)OC)N(S(=O)(=O)c2ccc4c(c2)OCCN4C)C3=N1	.	.	.	2%[11.5 µM]
Cn1c(=N)c(S(=O)(=O)c2ccccc2)cc2c(=O)n3ccccc3nc21	?	-70*	?	0%
C[C@H]1Cc2c(-c3ccccc3)nc3c(c2CO1)CN(C(=O)C1CCCCC1)CC3	.	.	.	3%[11.5 µM]
Cc1cc(O)c(-c2cc(C(=O)Nc3ccc(S(=O)(=O)N4CCOCC4)cc3)[nH]n2)cc1C	?	-72*	-2%	-18%
O=C(O)c1c(Cl)cccc1Nc1ccccc1	2	-8	.	.
Cc1ccc2oc(C(=O)N(C)Cc3ccon3)c(C)c2c1	14	.	1%	.
O=C(NCc1ccco1)/C(=C\c1cccs1)NC(=O)c1ccco1	0	0	7%	28µM*
CC(=O)c1cnc2nc(SCc3ccccc3C)nn2c1C	4	1	1%	13µM*
NNC(=O)CSc1cccc2cccnc12	-7	9	23%[11.5 µM]	2%
O=C(CSc1cccc2cccnc12)OCC(=O)c1ccccc1	-88*	-93*	14%	2%
O=S(=O)(c1ccc2ccccc2c1)N1CCc2ccccc21	2	.	4%	5%
CCOc1cc(/C=N/NC(=O)CSc2cccc3cccnc23)ccc1O	-66*	-74*	22%	0%
NS(=O)(=O)c1cccc(NC(=O)CSc2ccccn2)c1	0	1	1%	0%
O=C(Nc1ccc2nc(-c3ccco3)c(-c3ccco3)nc2c1)NC1CC1	-68*	?	?	28%
CCN(CC)c1ccc2c(-c3ccc(S(=O)(=O)O)cc3S(=O)(=O)[O-])c3ccc(=[N+](CC)CC)cc-3oc2c1	-67*	?	?	.
COc1cccc(/C=N/NC(=O)c2cc(-c3ccccn3)nc3ccccc23)c1O	-75*	-95*	.	.
COc1ccc([C@]23Cc4cc(C#N)ccc4C(O2)c2c(c4ccc(OC)cc4oc2=O)O3)cc1	.	.	-6%[11.5 µM]	-1%[11.5 µM]
Cc1cc(=O)oc2cc(NS(=O)(=O)c3ccccc3)ccc12	4	-5	44%	16µM*
Cc1ccc(S(=O)(=O)Oc2ccccc2/C=N/NC(N)=S)cc1	19	65	1%	3%
CCN(CC)CCn1c2ccccc2c(=O)c2c(O)ccc(O)c21	-69*	0	.	.
c1ccc(COc2ncnc3c2ncn3CCCNCC(c2ccccc2)c2ccccc2)cc1	-1	-22	.	.
COc1ccccc1C1=NN(C2=NN=C(N)Cc3ncnn32)C(O)(C(F)(F)F)C1 (configuration not stated)	?	-65*	.	-1%
CC1(C(=O)NS(=O)(=O)c2ccc(F)cc2F)CCN1C(=O)Cc1cccc2ccccc12 (configuration not stated)	2	8	.	.
Cc1cc(C(=O)N/N=C/c2cc(Br)ccc2OC(=O)c2ccccc2)n[nH]1	?	-67*	11%	-1%
O=C(COc1ccccc1)N1CCN(S(=O)(=O)c2ccc(Br)cc2)CC1	2	.	3%	.
CC(C)(C)c1ccccc1NC(=O)Nc1nc(C(N)Cc2ccc(F)cc2)cs1 (configuration not stated)	-13	-13	.	.
S=C(NCc1ccccn1)NN=Cc1ccccn1	-91*	-4	.	.
Cc1ccc2nc(-c3ccccn3)c(NC3CCCC3)n2c1	?	-73*	7%	-2%
O=C(O)c1cc2c(cn1)[nH]c1ccccc12	-79*	-93*	11%	.
